# Source: PubChem BioAssay
# This is a sample that favours compounds with a hit; in the whole collection about 2.4% have one here.
# PfM18AAP inh: PfM18AAP enzyme inhibition; recombinant PfM18AAP, H-Glu-NHMec fluorogenic cleavage; inhibition, % at 7.35 µM; 1.2% of 290,000 active;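 active = inhibition above the campaign mean inhibition over all tested compounds plus 3 SD, cut at about 28% in these data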;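 also: 0% = plate median of test compound wells and 100% = 2 mM ZnCl2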
# PERK inh: blocks human PERK kinase; inhibition, % at 5.6 µM; AID 1416; CHO PERK-DD fusion, SEAP luminescence translation reporter; 0.17% of 220,000 active; Q9NZJ5;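 active = inhibition above the mean inhibition of all tested compounds plus 3 SD, set separately per screening campaign, cut at about 2.9% in these data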;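 also: PERK kinase domain activated by AP20187 dimerizer at 100 nM; 0% = DMSO with dimerizer and 100% = rapamycin at 8.4 µM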
# MLLE-PAM2 inh: inhibitors of microRNA-mediated deadenylation, human PABP1 MLLE binding. inhibition, % at 20 µM. GST-MLLE / FITC-PAM2 fluorescence polarization. 0.36% of 360,000 active; in the data active = inhibition above about 35%, passing the limit was not always enough;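 also: plate controls were DMSO wells with GST-MLLE for no effect and wells lacking GST-MLLE protein for full effect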
# eIF4H inh: inhibitors of RNA binding by human eIF4H. AID 2012. eIF4H fluorescence polarization binding assay. Q15056. inhibition, % at 35 µM. 0.94% of 290,000 active;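 also: calls also rest on retests at 20 µM and on dose response follow-up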
# PABP polyA inh: PABP-poly(A) binding inhibition | P11940 | PABP-poly(A) RNA binding, fluorescence polarization | inhibition, % at 35 µM | 1% of 290,000 active;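 also: calls also rest on retests at 20 µM and on dose response follow-up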
# eIF4E 4G PPI: blocks eIF4E binding to eIF4G | P63073+Q04637 | AID 782 | TR-FRET eIF4E-eIF4GI(517-606) binding, 2 h | inhibition, % at 21.7 µM | 0.37% of 220,000 active;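 active = inhibition above about 30%, limit read from the data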;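 also: 0% = full FRET control wells and 100% = background wells lacking eIF4GI fragment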
# * hit, by the source's call; u = inconclusive; x = no result shown. Unless noted, no rule for the calls is given here.
SMILES,PfM18AAP inh,PERK inh,MLLE-PAM2 inh,eIF4H inh,PABP polyA inh,eIF4E 4G PPI
CC1=NN(Cc2ccccc2)C(=O)/C1=C\c1ccc(N(C)C)cc1,0.0,0.7,-25.3,-26.4,-19.0,3.8
COc1ccccc1N1CCN(S(=O)(=O)CCNC(=O)c2cccs2)CC1,x,x,16.0,x,x,x
CCOC(=O)c1c2ccc(OCC(=O)NN)cc2n2ccccc12,7.5,-0.1,58.0*,9.7,-0.4,-2.4
O=C(NC1CCCCNC1=O)c1ccc(Cl)cc1 (stereo unspecified),-2.0,0.8,-6.7,-1.7,-6.6,2.6
COc1ccccc1C(=O)NCC(=O)OCc1nnc(-c2ccccc2)o1,x,x,-18.8,x,x,x
Cc1cc2ccccc2n1CCNC(=O)COc1ccccc1,x,x,15.5,107.6,115.2*,0.2
CC(=O)c1c(C)oc2ccc(O)c(CN3CCOCC3)c12,15.9,1.1,1.9,-0.8,10.5,11.3
Cc1ccc(C(=O)Nc2ccc(C(=O)N/N=C/c3ccc(C)o3)cc2)cc1,10.3,x,-8.4,-0.3,0.6,x
CCOC(=O)c1cnc2c(Cl)c(Cl)ccc2c1N1CCN(C)CC1,-3.7,-1.1,-7.8,-0.9,-5.9,-4.6
CCOC(=S)SCc1cn2cccc(C)c2n1,5.9,0.2,38.9*,55.9,127.3,1.7
COc1ccc(C2=CC3=C(Br)C(=O)C(C)(OC(=O)c4ccc(Cl)nc4)C(=O)C3=CO2)cc1 (stereo unspecified),x,x,x,86.4,42.2*,9.9
CCc1nnc(N/N=C\c2ccc(OC(C)=O)c(OC)c2)n1N,17.7,x,2.3,5.7,8.0,x
Cn1cc(CN2C[C@]3(C)C[C@H]2CC(C)(C)C3)c(-c2ccc3c(c2)OCCO3)n1,5.4,1.4,-5.3,2.3,0.6,2.9
Cc1ccccc1-c1nnc2s/c(=C\c3ccc(N(C)C)cc3)c(=O)n12,x,x,x,82.4*,90.6*,x
CC(=O)N1CCc2cc(N=NC3=C(O)CC(C)(C)CC3=O)ccc21,0.8,0.6,-94.6,100.8*,6.5*,5.8
O=C(COC(=O)c1cncc(Br)c1)Nc1nnc(-c2ccccc2)o1,6.0,x,-10.8,70.4*,32.8,x
Oc1ccc(NC(=S)N=Nc2c(O)[nH]c3ccccc23)cc1,24.3,0.9,51.7*,8.4,23.9,-3.4
N#CC1=C2SCN(c3ccccc3)CN2C(=O)CC1c1ccccc1Cl (stereo unspecified),20.9,0.0,-25.3,-2.4,10.7,-4.6
CN1CCCN(Cc2ccccc2C(F)(F)F)CC1,0.3,0.5,-4.0,5.6,-0.4,93.8*
Cc1ccc(O)c(NC(=O)c2ccc3c(c2)C(=O)N(Cc2cccnc2)C3=O)c1,4.2,x,-17.2,-4.7,1.0,x
N#Cc1c(Cl)nc(N/N=C/c2ccccc2)c(Cl)c1Cl,26.6,0.8,-4.8,2.1,-2.6,8.5
Cc1cccn2c(=O)c3cc(C(=O)NCCc4ccccc4)c(=N)n(Cc4ccco4)c3nc12,-5.2,x,-6.5,52.5,37.8,x
C=CCSc1nnc2c(n1)OC(c1c(C)[nH]n(-c3ccccc3)c1=O)Nc1ccccc1-2 (stereo unspecified),2.9,1.9,6.8,u,84.9*,1.8
COc1ccc(C(CC(=O)NCc2ccccc2)Sc2n[nH]c(-c3ccccc3)n2)cc1 (stereo unspecified),-6.5,0.0,11.7,85.6*,53.9*,1.3
O=C(CSc1nc2ccccc2o1)c1cc2ccccc2oc1=O,11.7,-0.6,38.5*,22.0,-1.9,0.4
SMILES,PfM18AAP inh,PERK inh,MLLE-PAM2 inh,eIF4H inh,PABP polyA inh,eIF4E 4G PPI
Cc1cc(Cl)ccc1NC(=S)NC(C)(C)C,0.3,1.4,39.9*,-2.1,32.2,-2.6
Cc1ccc2c(c1)c1n[nH]c(=S)nc1n2CCc1ccccc1,3.6,x,40.5*,-3.6,5.6,x
COc1ccc(N2Cc3ccc(C(=O)N/N=C\c4ccc(O)cc4O)cc3C2)cc1,19.0,x,x,64.7*,19.7,x
Cc1cc2ccccc2n1CCNC(=O)Cc1cccc2ccccc12,1.8,0.2,10.9,54.2,21.2,0.7
COc1ccccc1NC(=O)c1sc2nc(Cc3ccccc3)cc(C(F)(F)F)c2c1N,-12.1,-0.1,-3.4,65.3*,113.3*,-28.0
COc1cc2cc(C#N)c(SCC(=O)Nc3cc(C)on3)nc2cc1OC,6.5,x,-0.3,6.8,-3.7,x
COc1ccc(S(=O)(=O)N2CCOCC2)cc1NC(=O)CSc1cccc[n+]1[O-],5.8,-0.2,-18.1,-3.8,26.2,5.7
COc1ccccc1N(CC(=O)NCCSc1ccccn1)S(=O)(=O)c1ccccc1,2.1,x,12.2,2.0,-0.8,x
O=[N+]([O-])c1cc(CN2CCOCC2)c2cccnc2c1O,9.5,0.9,x,u,4.2,33.2*
CN(CC(=O)Nc1ccc(F)cc1)C(=O)C1CC(=O)N(Cc2ccccc2)C1 (stereo unspecified),-8.5,x,4.3,9.3,26.0,x
CCCCn1nc(C(=O)N(CC)CC(=O)Nc2c(F)cccc2F)c2ccccc2c1=O,x,x,-8.1,x,x,x
CC1=NC(=O)C(N=Nc2cccc(C(=O)O)c2)N1c1ccccc1 (stereo unspecified),3.6,0.7,-110.9,13.4*,64.7*,-7.7
CS(=O)(=O)NCCOc1ccc(S(=O)(=O)N2CCCc3ccccc32)cc1,-0.7,-0.6,0.6,3.0,8.0,-3.2
c1cc(-c2ccoc2)n2ccnc2c1,x,x,47.2*,x,x,x
Cc1c(NC(=S)NC(=O)c2cc3ccccc3o2)cccc1C(=O)O,1.8,x,39.2*,7.2,8.6,x
CCCNC(=O)NC(=O)CSc1cccc(C(F)(F)F)c1,4.2,1.7,-10.5,6.4,28.4,-1.1
COc1ccc(/C=C2\SC(=O)N(CCCC(=O)Nc3ccc(C(=O)O)cc3)C2=O)cc1,x,x,-4.6,x,x,x
N=c1c(C(=O)NCc2ccc(F)cc2)cc2c(=O)n3ccccc3nc2n1Cc1ccco1,2.1,-0.5,-17.9,48.2,3.5,-9.1
O=C(O)CC(SCC(=O)Nc1ccc(S(=O)(=O)N2CCCC2)cc1)C(=O)O (stereo unspecified),-1.3,0.9,40.0*,-9.5,-10.9,1.2
CC1=NC(=O)C(N=Nc2ccccc2)N1c1ccccc1 (stereo unspecified),-0.3,-0.1,-11.6,0.5,21.8,4.1
O=C(Nc1ccc(-n2nncc2-c2ccco2)cc1)c1ccc(F)cc1,7.4,-1.0,-4.3,-0.7,-10.3,-1.7
Nc1cc2c(cc1Cl)-c1ccc(Cl)cc1C2,x,x,8.7,x,x,x
COc1ccccc1N1C(=O)c2ccccc2NC1c1ccncc1 (stereo unspecified),-2.0,1.4,0.0,-1.9,-4.0,6.9
O=C(COc1ccccc1)NNc1nc2ccccc2s1,15.0,0.3,-4.1,6.2,4.4,-0.8
CSc1ccc(/C=N/Nc2nc(C)cc(=O)[nH]2)cc1,-4.3,-0.3,-10.9,-1.9,22.7,2.2
Cc1ccc(OCC(=O)c2cc(C)n(C)c2C)c([N+](=O)[O-])n1,0.6,0.2,-1.4,76.4*,7.5,-6.7
C=CCn1c(SCC(=O)N2CCOCC2)nc(O)c(Cc2ccccc2)c1=O,-0.7,1.4,32.3,-8.0,-5.7,-6.1
